Laboratory results published in the supplement of paper PMC12067093, “Discovery and optimisation of a covalent ligand for TRIM25 and its application to targeted protein ubiquitination” (Chemical Science, 2025).
About 21,000 targets were measured; listed, in parts, are those with the largest changes and a random draw of the rest.

Each target was assayed with CC1Cc2ccccc2N1C(=O)C1CCCN(C1)C(=O)CCl (mixture of isomers) [TRIM25 ligand 11 (diastereomer mixture)] (assay: probe-labelled cysteine peptide fold change vs DMSO (competition) (log2 fold change); higher = less target engagement (more negative = stronger competition)). Conditions: 10 µM; THP-1; incubation time: 4 h.
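Also: competitive chemoproteomic profiling in live THP-1 cells with an iodoacetamide desthiobiotin (IA-DTB) probe, comparing probe-labelled peptide intensities in compound-treated cells against DMSO-treated controls.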

UniProt Q9UBB6, sequence (Q9UBB6 whole entry, looked up): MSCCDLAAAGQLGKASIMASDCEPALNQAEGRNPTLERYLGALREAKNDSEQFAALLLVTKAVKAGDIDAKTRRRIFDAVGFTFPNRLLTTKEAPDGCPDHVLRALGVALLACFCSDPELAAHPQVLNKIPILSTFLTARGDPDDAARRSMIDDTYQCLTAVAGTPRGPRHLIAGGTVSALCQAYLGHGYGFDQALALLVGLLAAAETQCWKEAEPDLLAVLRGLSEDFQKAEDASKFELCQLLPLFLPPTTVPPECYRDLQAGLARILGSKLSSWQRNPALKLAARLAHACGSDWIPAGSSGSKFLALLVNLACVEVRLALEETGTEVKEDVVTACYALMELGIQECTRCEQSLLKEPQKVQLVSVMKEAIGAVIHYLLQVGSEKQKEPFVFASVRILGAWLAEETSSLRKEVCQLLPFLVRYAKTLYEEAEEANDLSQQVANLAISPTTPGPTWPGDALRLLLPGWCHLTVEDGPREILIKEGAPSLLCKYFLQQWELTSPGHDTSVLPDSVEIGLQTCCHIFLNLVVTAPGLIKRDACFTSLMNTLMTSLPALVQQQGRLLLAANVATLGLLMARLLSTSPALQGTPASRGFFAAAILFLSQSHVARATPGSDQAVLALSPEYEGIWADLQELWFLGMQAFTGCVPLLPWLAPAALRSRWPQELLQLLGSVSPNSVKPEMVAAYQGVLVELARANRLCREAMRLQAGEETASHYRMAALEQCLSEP
UniProt Q5SY16, sequence (Q5SY16 whole entry, looked up): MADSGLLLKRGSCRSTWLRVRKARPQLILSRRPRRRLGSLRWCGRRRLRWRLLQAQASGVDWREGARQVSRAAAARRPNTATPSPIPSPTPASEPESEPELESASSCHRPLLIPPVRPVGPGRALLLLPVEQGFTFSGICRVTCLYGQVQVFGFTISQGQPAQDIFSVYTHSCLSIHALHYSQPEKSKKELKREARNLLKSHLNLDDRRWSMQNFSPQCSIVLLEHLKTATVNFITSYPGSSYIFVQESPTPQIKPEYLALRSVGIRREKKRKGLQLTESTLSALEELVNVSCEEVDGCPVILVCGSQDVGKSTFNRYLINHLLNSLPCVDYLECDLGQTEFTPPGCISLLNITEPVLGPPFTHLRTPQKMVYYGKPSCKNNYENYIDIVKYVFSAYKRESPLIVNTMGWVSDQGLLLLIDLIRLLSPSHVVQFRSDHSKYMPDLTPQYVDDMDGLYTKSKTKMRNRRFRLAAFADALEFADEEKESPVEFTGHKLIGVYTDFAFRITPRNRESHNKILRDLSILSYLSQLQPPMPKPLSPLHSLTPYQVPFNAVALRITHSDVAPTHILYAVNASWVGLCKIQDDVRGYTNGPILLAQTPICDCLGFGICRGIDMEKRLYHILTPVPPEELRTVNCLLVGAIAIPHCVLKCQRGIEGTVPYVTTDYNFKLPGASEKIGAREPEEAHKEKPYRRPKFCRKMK
UniProt P46934, sequence (P46934 whole entry, looked up): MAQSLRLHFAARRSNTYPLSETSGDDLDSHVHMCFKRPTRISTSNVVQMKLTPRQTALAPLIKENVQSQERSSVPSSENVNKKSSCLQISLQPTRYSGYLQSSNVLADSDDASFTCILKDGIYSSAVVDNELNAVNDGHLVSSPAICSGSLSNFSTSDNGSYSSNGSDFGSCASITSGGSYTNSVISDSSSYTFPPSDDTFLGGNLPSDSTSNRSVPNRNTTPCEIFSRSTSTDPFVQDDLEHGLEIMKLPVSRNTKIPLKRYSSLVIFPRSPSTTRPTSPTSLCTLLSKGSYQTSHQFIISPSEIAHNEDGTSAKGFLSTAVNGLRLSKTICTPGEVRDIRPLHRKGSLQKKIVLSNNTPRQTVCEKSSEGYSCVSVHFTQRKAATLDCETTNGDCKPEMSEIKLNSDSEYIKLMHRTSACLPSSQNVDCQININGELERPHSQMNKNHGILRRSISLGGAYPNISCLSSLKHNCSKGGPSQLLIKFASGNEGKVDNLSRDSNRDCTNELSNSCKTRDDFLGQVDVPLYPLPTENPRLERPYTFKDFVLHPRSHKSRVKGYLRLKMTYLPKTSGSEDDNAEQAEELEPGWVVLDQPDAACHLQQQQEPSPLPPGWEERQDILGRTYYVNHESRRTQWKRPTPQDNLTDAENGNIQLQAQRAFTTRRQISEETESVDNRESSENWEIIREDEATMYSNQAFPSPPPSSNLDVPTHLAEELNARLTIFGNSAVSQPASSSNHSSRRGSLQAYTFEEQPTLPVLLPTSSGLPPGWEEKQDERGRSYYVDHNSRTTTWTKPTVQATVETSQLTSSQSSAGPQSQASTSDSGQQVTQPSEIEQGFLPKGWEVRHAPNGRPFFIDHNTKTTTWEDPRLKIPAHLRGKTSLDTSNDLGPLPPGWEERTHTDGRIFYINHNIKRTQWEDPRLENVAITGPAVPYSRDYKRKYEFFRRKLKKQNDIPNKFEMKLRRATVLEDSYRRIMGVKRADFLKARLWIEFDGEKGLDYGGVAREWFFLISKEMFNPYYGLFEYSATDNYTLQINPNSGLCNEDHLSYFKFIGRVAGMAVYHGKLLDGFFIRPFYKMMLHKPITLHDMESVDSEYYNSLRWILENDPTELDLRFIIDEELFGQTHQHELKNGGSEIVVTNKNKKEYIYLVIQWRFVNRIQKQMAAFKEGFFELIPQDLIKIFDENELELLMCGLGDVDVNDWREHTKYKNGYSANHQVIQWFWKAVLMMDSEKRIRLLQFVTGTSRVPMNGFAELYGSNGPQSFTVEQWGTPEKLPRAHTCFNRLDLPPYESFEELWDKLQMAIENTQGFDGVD
UniProt P52948, sequence (P52948 whole entry, looked up): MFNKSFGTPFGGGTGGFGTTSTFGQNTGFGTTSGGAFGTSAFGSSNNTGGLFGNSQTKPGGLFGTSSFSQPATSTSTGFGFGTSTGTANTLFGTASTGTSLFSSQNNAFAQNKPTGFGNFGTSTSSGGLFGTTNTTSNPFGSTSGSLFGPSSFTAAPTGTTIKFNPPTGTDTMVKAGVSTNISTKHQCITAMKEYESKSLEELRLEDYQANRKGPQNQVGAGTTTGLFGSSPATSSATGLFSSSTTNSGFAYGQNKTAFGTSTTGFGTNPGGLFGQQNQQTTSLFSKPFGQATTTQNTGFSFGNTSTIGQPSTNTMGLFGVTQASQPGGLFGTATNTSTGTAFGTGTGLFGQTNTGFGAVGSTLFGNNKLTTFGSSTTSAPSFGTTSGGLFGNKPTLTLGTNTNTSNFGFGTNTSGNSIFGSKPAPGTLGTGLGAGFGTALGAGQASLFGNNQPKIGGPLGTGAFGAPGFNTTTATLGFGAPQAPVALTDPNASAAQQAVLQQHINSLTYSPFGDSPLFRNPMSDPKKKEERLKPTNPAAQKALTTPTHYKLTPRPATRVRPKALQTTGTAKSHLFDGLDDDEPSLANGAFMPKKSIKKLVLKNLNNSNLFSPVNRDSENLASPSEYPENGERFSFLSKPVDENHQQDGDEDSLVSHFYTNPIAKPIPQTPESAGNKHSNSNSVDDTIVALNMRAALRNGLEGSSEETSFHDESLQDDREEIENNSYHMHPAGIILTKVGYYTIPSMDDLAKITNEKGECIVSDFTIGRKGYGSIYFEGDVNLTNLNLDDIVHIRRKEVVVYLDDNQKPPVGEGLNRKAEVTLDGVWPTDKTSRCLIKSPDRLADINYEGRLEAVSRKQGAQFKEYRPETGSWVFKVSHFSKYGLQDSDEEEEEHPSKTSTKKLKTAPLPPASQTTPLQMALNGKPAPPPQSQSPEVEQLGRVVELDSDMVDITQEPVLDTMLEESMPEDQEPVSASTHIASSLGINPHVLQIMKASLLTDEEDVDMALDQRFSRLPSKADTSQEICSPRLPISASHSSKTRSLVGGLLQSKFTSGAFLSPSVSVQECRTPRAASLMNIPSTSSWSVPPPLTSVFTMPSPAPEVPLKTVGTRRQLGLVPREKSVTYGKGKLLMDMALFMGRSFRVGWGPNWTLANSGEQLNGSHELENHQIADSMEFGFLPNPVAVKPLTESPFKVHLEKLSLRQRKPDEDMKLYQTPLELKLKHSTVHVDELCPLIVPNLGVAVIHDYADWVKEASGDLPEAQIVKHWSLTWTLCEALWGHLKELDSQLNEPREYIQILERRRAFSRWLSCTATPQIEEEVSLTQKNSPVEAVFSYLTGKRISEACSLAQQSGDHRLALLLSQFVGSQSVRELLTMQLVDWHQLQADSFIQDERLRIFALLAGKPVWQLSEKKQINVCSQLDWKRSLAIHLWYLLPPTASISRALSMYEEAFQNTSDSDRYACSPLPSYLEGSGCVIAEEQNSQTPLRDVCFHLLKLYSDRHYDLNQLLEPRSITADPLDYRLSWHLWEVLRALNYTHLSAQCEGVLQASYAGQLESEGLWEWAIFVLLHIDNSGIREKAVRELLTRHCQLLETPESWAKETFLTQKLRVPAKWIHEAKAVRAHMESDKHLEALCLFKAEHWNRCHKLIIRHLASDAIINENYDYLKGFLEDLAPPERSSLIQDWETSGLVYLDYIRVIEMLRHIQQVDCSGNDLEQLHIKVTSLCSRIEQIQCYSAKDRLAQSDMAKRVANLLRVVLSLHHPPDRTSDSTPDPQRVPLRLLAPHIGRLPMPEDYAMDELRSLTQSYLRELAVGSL
UniProt O75914, sequence (O75914 whole entry, looked up): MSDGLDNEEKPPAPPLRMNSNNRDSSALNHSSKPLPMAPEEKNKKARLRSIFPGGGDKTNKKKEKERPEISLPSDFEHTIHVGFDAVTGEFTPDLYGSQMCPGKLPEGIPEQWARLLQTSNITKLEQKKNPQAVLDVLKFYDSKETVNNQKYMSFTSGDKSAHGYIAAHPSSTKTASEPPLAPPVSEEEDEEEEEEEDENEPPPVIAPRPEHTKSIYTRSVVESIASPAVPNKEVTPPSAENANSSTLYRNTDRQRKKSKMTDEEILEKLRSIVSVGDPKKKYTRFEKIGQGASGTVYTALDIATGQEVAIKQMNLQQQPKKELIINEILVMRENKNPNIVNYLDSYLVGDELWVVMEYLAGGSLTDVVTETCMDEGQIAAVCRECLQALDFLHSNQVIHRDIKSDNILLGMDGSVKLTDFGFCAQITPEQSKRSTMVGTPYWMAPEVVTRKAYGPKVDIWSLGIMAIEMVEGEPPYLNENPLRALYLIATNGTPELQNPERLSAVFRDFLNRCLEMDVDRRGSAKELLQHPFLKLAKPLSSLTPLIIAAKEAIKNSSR

| Target | probe-labelled cysteine peptide fold change |
| --- | --- |
| OSBPL9_Q96SU4_577_SILTVPWVELGGECNINCSK (UniProt Q96SU4) | 0.311 |
| NLRX1_Q86UT6_713_CTVVAAVLGSGR (UniProt Q86UT6) | -0.136 |
| NSUN6_Q8TEA1_242_ILDLCAAPGGK (UniProt Q8TEA1) | 0.157 |
| PAICS_P22234_266_SESQCR (UniProt P22234) | 1.85 |
| NOL9_Q5SY16_219_WSMQNFSPQCSIVLLEHLK (UniProt Q5SY16) | 0.0873 |
| NLRX1_Q86UT6_259_LAGTGLCSDPEEPQEPAAIIVNLLR (UniProt Q86UT6) | 0.274 |
| PAK3_O75914_424_LTDFGFCAQITPEQSKR (UniProt O75914) | -0.27 |
| OSBPL1A_Q9BXW6_340_EDWLEAIEEHSAYSTHYCSQDQLTDEEEEDTVSAADLKK (UniProt Q9BXW6) | 0.199 |
| NUDC_Q9Y266_188_WTQTLSELDLAVPFCVNFR (UniProt Q9Y266) | -0.0574 |
| NFIX_Q14938_6_MYSPYCLTQDEFHPFIEALLPHVR (UniProt Q14938) | 0.072 |
| NCKIPSD_Q9NZQ3_138_QPNGVCR (UniProt Q9NZQ3) | -0.0933 |
| NUP98_P52948_1711_HIQQVDCSGNDLEQLHIK (UniProt P52948) | 0.207 |
| PALD1_Q9ULE6_631_IPMPDFCAPREEDFDQLLEALR (UniProt Q9ULE6) | 0.052 |
| PA2G4_Q9UQ80_296_MGVVECAKHELLQPFNVLYEK (UniProt Q9UQ80) | -0.781 |
| NIT2_Q9NQR4_153_VGLGICYDMR (UniProt Q9NQR4) | -0.261 |
| PACSIN2_Q9UNF0_465_MEDEDEQGWCK (UniProt Q9UNF0) | 0.118 |
| NUP93_Q8N1F7_328_CGDLLAASQVVNR (UniProt Q8N1F7) | 0.0268 |
| NEDD4_P46934-4_4_ATCAVEVFGLLEDEENSR (UniProt P46934) | -0.669 |
| NT5DC2_Q9H857_475_FSDLYMASLSCLLNYR (UniProt Q9H857) | 0.0123 |
| PADI2_Q9Y2J8_629_GLLEPLGLECTFIDDISAYHK (UniProt Q9Y2J8) | 0.0551 |
| NUTF2_P61970_80_IQHSITAQDHQPTPDSCIISMVVGQLKADEDPIMGFHQMFLLK (UniProt P61970) | -0.758 |
| NIT1_Q86X76_251+259_AIETQCYVVAAAQCGR (UniProt Q86X76) | 0.553 |
| NFX1_Q12986_295_STCDSENLAVINK (UniProt Q12986) | 0.0624 |
| PARK7_Q99497_46_VTVAGLAGKDPVQCSR (UniProt Q99497) | -0.13 |
| P4HA1_P13674_293_QKYEMLCR (UniProt P13674) | -0.0868 |
| NCDN_Q9UBB6-2_5_ASDCEPALNQAEGR (UniProt Q9UBB6) | 0.0744 |
| PAFAH1B1_P43034_281_EHEHVVECISWAPESSYSSISEATGSETK (UniProt P43034) | -0.156 |
